The record followed here is PubChem BioAssay.

The structures appear in SMILES notation.

Sequence of Torsin-1A-interacting protein 1 (Homo sapiens) (Q5JTV8 whole entry, looked up): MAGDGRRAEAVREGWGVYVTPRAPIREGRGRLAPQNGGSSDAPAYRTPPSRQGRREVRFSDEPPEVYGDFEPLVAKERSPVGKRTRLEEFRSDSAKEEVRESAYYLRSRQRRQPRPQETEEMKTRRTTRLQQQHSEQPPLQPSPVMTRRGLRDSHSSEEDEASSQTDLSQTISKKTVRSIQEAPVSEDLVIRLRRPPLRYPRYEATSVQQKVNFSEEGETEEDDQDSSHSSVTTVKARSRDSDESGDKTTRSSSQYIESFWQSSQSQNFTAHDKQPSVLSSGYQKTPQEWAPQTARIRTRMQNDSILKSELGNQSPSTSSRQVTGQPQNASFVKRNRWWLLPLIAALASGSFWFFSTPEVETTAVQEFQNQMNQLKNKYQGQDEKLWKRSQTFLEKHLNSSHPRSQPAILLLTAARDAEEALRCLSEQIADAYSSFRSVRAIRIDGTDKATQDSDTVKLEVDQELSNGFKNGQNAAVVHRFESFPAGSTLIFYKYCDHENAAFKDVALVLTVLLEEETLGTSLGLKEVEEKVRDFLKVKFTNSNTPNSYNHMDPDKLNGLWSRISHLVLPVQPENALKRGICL

The assay addresses Torsin-1A-interacting protein 1 (Homo sapiens) (UniProt Q5JTV8). The assay is described as follows: compound microarray binding of lysate hLAP1 – cell lysate, small-molecule microarray, COS7 lysate, 635/667 nm fluorescence, primary screen (AID 1116). As to conditions: 635 nm fluorescence, higher = more signal.
Consider `COC(OC)[C@@H](C)[C@H](OC)[C@@H](C)[C@H](OC)c1ccccc1`, for which the composite z-score is 0.0678. The value for `C=CC[C@@H]1C=C[C@H](ON=C(C)CCN2CCCCc3nc(C)c(C)cc32)[C@@H](CO)O1` was 0.533. Regarding `CC(C)=CCCC(C)=CCON=C1C[C@@H](O)[C@@H](O)[C@@H]2[C@@H]3C(=O)N(Cc4ccc5c(c4)OCO5)C(=O)[C@@H]3CC[C@H]12`, the composite z-score turned out to be 0.142. `COc1cccc([C@H]2Oc3ccc(OC)cc3C(=NOCC[C@@H]3C=C[C@H](OC(C)=O)[C@@H](COC(C)=O)O3)[C@@H]2O)c1` displayed a composite z-score of 0.786.

In the case of `COC(=O)[C@H](C)NC(=O)CCC1CC(OC(=O)NCc2ccc3c(c2)OCO3)CC2(CCCC(COC(=O)NCCC(C)C)O2)O1` (some centres not stated), the composite z-score came out at 0.302. As to `O=C1[C@H]2CCn3c(=O)n(-c4ccccc4)c(=O)n3[C@H]2[C@H](O)[C@@H]2O[C@H]12`, the composite z-score was 0.085. For `C[C@]12CCC3c4ccc(OCC5CO5)cc4CCC3C1CC[C@@H]2O` (some centres not stated), the composite z-score is 0.542. The value for `CCN1C(=O)[C@H]2[C@H]3[C@H](O)[C@H](O)CC(=NNC(=O)OCc4ccccc4)[C@H]3CC[C@H]2C1=O` was 0.185; that for `CCN1C(=O)[C@H]2[C@H]3[C@H](O)[C@H](O)CC(=NOCC=C(C)CCC=C(C)C)[C@@H]3CC[C@H]2C1=O` was 0.0411; that for `CCOC(=O)[C@H](Cc1ccccc1)NC(=O)CCC1CC(OC(=O)NCc2cccc3ccccc23)CC2(CCCC(COC(=O)NCCc3ccccc3OC)O2)O1` (some centres not stated) was 0.135.

In the case of `CON=C1c2cc(OC)ccc2O[C@H](c2cccc(OC)c2)[C@H]1O`, the composite z-score came to 0.646. As to `CCOC(=O)[C@H](CC(C)C)NC(=O)CCC1CC(OC(=O)NCc2ccc3c(c2)OCO3)CC2(CCCC(COC(=O)NCCC(C)C)O2)O1` (some centres not stated), the composite z-score was determined as 0.0461.
